Results on eleven molecules are retold here after PubChem BioAssay.

The experiment deals with Follistatin (Homo sapiens) (UniProt P19883). The experiment in a line: FST protein binding to printed compounds – biochemical, small-molecule microarray, 635/667 nm fluorescence, primary screen (AID 1132). Conditions: 635 nm fluorescence, higher = more signal.
Follistatin (Homo sapiens), sequence (P19883 whole entry, looked up): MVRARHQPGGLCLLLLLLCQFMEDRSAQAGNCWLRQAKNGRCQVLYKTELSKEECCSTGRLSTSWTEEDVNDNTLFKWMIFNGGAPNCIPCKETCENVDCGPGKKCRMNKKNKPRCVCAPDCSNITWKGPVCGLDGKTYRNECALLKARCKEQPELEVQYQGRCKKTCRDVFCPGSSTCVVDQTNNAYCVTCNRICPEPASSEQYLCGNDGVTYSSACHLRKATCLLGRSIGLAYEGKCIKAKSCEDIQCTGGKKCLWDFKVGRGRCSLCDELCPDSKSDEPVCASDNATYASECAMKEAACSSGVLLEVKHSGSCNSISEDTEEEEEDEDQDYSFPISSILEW
Take `Cc1ccc(S[C@]2(C(=O)NCCCN(C)C)CC(=O)N(Cc3ccccc3)[C@@H]2c2ccc(CO)cc2I)cc1`: the composite z-score is -0.143.
The figure for `COc1ccc([C@H]2C[C@H]3C(Br)=C[C@]2(OC)C(=O)[C@]32CO2)cc1` is 0.276; for `COC(=O)[C@H]1[C@@H]2COc3ccccc3[C@H]2N[C@H]1C(=O)OC` it is 0.214; for `C=CC[C@]1(C(N)=O)N=C(c2ccc(OCCCO)cc2)O[C@H]1c1ccccc1CN=[N+]=[N-]` it is 0.653.
`CC(C)[Si](OCC[C@H]1O[C@]2(C(=O)N(Cc3ccccc3)c3ccccc32)[C@@H](C)[C@@H]1[Si](C)(C)O)(C(C)C)C(C)C` had a composite z-score of 0.122.
Turning to `CC(C)[Si](OCCCNS(=O)(=O)c1ccc(Br)cc1)(C(C)C)C(C)C`, the composite z-score worked out at 0.928.
With `C=CCOC(=O)[C@@H]1[C@H]2C(=O)O[C@H](c3ccccc3)[C@H](c3ccccc3)N2[C@H](c2ccc(OCCOC(=O)[C@H]3C[C@H]4C(=O)N[C@@H](CCCCNC(C)=O)C(=O)N4[C@H]3c3ccc(O)cc3)cc2)[C@@]12C(=O)Nc1ccc(I)cc12`, the composite z-score worked out at 1.08.
`C[C@]1(C(=O)NCCN2CCOCC2)c2ccccc2C(=O)N(Cc2ccccc2)[C@H]1c1ccc(CO)cc1`: the composite z-score was 0.0342.
The figure for `C=CCN(C(=O)C1N(c2ccc(CCO)cc2)C(=O)C2C(C(=O)O)C3C=CC21O3)C(C)(C)C` (stereo unspecified) is -2.8.
The figure for `CCOC(=O)C[C@H]1[C@H](OC(=O)Cc2ccc3c(c2)OCO3)[C@@H](NC(=O)c2ccc3ccccc3c2)c2cc(OCCCO)ccc2N1C(=O)Cc1ccc(OC)cc1` is 0.413; for `COc1ccc([Si](C)(C)[C@H]2[C@H](CCO)O[C@@]3(C(=O)N(Cc4ccc(N5CCCCC5=O)cc4)c4ccccc43)[C@@H]2C)cc1` it is 1.3.
